# Test results published in PubChem BioAssay (Tox21).
# A number with no mark means an inactive call. Records with an inconclusive call do not appear. Entries that show only a call come without a potency. The source made the active and inactive calls. Unless noted, the call rests on the fitted dose curve; in most records, active means well fitted curve in the direction sought with a large enough effect in the repeat runs; inconclusive means weak or mixed curves; inactive means no such curve, though single readings can be large; an effect the other way counts as inactive or inconclusive.
# Key:
# [1] = qHTS assay to identify small molecule antagonists of the estrogen related receptor (ERR) signaling pathway from Tox21 library - cell viability counter screen (AID 1224834); further: nearly all actives have a fitted effect of over 30% in size; further: potency means the concentration at half of the fitted maximal effect
# Procedure, shortened: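 CellTiter-Fluor fluorescence measured; ERR cells; 17.5 h compound incubation at 37 C; 30 min reagent step.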
# [2] = qHTS assay to identify small molecule agonists of the constitutive androstane receptor (CAR) signaling pathway - cell viability counter screen (AID 1224836); further: nearly all actives have a fitted effect of over 45% in size
# Procedure, shortened: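 Cells were seeded and incubated 4 hrs. Compounds were added across 15 concentrations together with PK11195 at 0.75 uM final. Plates were incubated 23 hrs at 37 C. CellTiter-Fluor was added and fluorescence measured.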
# [3] = qHTS assay to identify small molecule antagonists of the constitutive androstane receptor (CAR) signaling pathway - cell viability counter screen (AID 1224837); further: nearly all actives have a fitted effect of over 45% in size; further: potency means the concentration at half of the fitted maximal effect
# Procedure, shortened: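 Using CellTiter-Fluor, viability is scored in HepG2 cells stably carrying hCAR and a 2.2kb CYP2B6 reporter after 23 hr compound exposure across 15 concentrations, with CITCO present at 50 nM.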
# [4] = qHTS assay to identify small molecule antagonists of the estrogen related receptor signaling pathway with the pleiotropic PPARgamma coactivator (PGC) from Tox21 10K library - cell viability counter screen (AID 1224840; active means well fitted cell-killing curve with a large enough effect in the repeat runs, not every such curve was filed as active; further: nearly all actives have a fitted effect of over 40% in size)
# Procedure, shortened: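 Here the PGC/ERR cells serve as a cytotoxicity control: they are exposed to compounds for 17.5 hours at 37 C, and live-cell signal is quantified using CellTiter-Fluor fluorescence.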
# [5] = qHTS assay to identify small molecule antagonists of the estrogen related receptor signaling pathway with the pleiotropic PPARgamma coactivator (PGC) from Tox21 10K library (AID 1224841; call rule not given here; further: actives are mostly falling curves and most rising ones were filed inactive; nearly all actives have a fitted effect of over 50% in size; further: potency means the concentration at half of the fitted maximal effect)
# Procedure, shortened: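 Each well held 2,000 PGC/ERR cells, pre-incubated six hours (37 C, 5% CO2). Test substances in DMSO were added by pin tool and left for 18 h at 37 C before luciferase detection by One-Glo.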
# [6] = qHTS assay to identify small molecule agonists of the estrogen related receptor signaling pathway with the pleiotropic PPARgamma coactivator (PGC) from Tox21 10K library (AID 1224842); further: nearly all actives have a fitted effect of over 15% in size
# Procedure, shortened: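 PGC/ERR reporter cell line, 2,000 cells per well, incubated 6 h at 37 C before 23 nL compound in DMSO was added. After 18 h at 37 C, One-Glo luminescence read following 30 min at room temperature.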
# [7] = qHTS assay to identify small molecule agonists of the hypoxia (HIF-1) signaling pathway - cell viability counter screen (AID 1224844; calls by dose curve; further: nearly all actives have a fitted effect of over 50% in size; further: potency means the concentration at half of the fitted maximal effect)
# Procedure, shortened: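 Multiplexed with the HRE beta-lactamase assay, this viability read used CellTiter-Glo luminescence (30 min, RT) on HRE-bla ME-180 cells treated 17 hrs with compounds in 0.5% dialyzed FBS medium.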
# [8] = qHTS assay to identify small molecule agonists of H2AX (AID 1224845; active means well fitted activation curve with a large enough effect in the signal ratio in the repeat runs, not every such curve was filed as active; the % refers to the signal ratio)
# Procedure, shortened: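 Wild-type CHO-K1 cells, plated overnight, exposed 3hr at 37C to 15 concentrations (0.76% DMSO final). Lysed, then HTRF anti-pH2AX (S139) cryptate and anti-H2AX-d2 antibodies, 24 hr room temperature; 665/620 nm emission read.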
# [9] = qHTS assay to identify small molecule agonists of the hypoxia (HIF-1) signaling pathway (AID 1224846; active means well fitted activation curve with a large enough effect in the signal ratio in the repeat runs, not every such curve was filed as active; the % refers to the signal ratio)
# Procedure, shortened: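 Hypoxia-pathway activation was scored as increased beta-lactamase from an HRE-controlled reporter in ME-180 cells; plated at 2,000 cells per well with 0.5% dialyzed FBS, they were exposed 17 hrs to compounds and then given CCF4-AM.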
# [10] = qHTS assay to identify small molecule antagonists of the estrogen related receptor (ERR) signaling pathway from Tox21 library (AID 1224848); further: nearly all actives have a fitted effect of over 50% in size; further: potency means the concentration at half of the fitted maximal effect
# Procedure, shortened: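 Luminescent reporter read-out (ONE-Glo) from NTP's ERR cell line after 18 h treatment at 37 C with DMSO-dissolved Tox21 compounds; cells pre-plated 6 h beforehand at 2,000 per well.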
# [11] = qHTS assay to identify small molecule agonists of the estrogen related receptor (ERR) signaling pathway from Tox21 library (AID 1224849; calls by dose curve; further: nearly all actives have a fitted effect of over 15% in size); details: ERR reporter cell line, ONE-Glo luciferase, 18 h; at 92.4 µM (top of the series) unless noted
# Procedure, shortened: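 Six hours post-seeding at 37 C/5% CO2, ERR cells receive DMSO-solubilised compounds; after 18 h at 37 C, ONE-Glo reagent is applied and luminescence recorded.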
# [12] = qHTS RealTime-Glo MT Cell Viability Assay in HepG2 cells - 24 hour (AID 1224867); further: nearly all actives have a fitted effect of over 50% in size
# Procedure, shortened: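 Viability was tracked continuously by NanoLuc luminescence from prosubstrate reduced by living HepG2 cells, at successive time points over 40 h of compound exposure. Cells with reagent were preincubated 5 h at 37 °C before compound addition.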
# [13] = qHTS RealTime-Glo MT Cell Viability Assay in HEK293 cells - 32 hour (AID 1224868); further: nearly all actives have a fitted effect of over 50% in size; further: potency means the concentration at half of the fitted maximal effect
# Procedure, shortened: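 Viability tracked continuously by luminescence as live cells reduce a prosubstrate for NanoLuc; HEK293 cells preincubated 5 h, compound-treated at 37 C, and read at 0, 8, 16, 24, 32 and 40 h.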
# [14] = A CellTox Green Cytotoxicity Assay to monitor cytotoxicity in HEK293 cells - 0 hour (AID 1224869); further: nearly all actives have a fitted effect of over 50% in size
# Procedure, shortened: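 Seeding of HEK293 cells together with cytotoxicity dye preceded a 5 h incubation at 37 C/5% CO2. Test compounds in DMSO were then added and fluorescence monitored across 40 h.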
# [15] = qHTS RealTime-Glo MT Cell Viability Assay in HepG2 cells - 40 hour (AID 1224870); further: nearly all actives have a fitted effect of over 50% in size; further: potency means the concentration at half of the fitted maximal effect
# Procedure, shortened: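 HepG2 cells (600/well) mixed with RealTime-Glo MT reagent, settled 5 h at 37 C/5% CO2 before compound addition. Nonlytic NanoLuc luminescence from viable-cell prosubstrate reduction read repeatedly during 40 h treatment at 37 C.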
# [16] = target: Nuclear receptor subfamily 1 group I member 3 (Homo sapiens) (UniProt Q14994); experiment: qHTS assay to identify small molecule antagonists of the constitutive androstane receptor (CAR) signaling pathway (AID 1224838);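 further: HepG2 cells stably expressing hCAR with CYP2B6 luciferase reporter stimulated by CITCO; nearly all actives have a fitted effect of over 40% in size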
# Procedure, shortened: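 Reporter luminescence was quantified after 24 h exposure of hCAR/CYP2B6-2.2kb double-stable HepG2 cells to compounds at 15 concentrations in the presence of 50 nM CITCO final.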
# [17] = target: Nuclear receptor subfamily 1 group I member 3 (Homo sapiens) (UniProt Q14994); experiment: qHTS assay to identify small molecule agonists of the constitutive androstane receptor (CAR) signaling pathway (AID 1224839); further: nearly all actives have a fitted effect of over 15% in size; further: potency means the concentration at half of the fitted maximal effect;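 on activation: HepG2 cells stably carrying human CAR and a CYP2B6 luciferase reporter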
# Procedure, shortened: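 Cells were plated and incubated 4 hrs, then dosed with compounds at 15 concentrations. PK11195 was added to 0.75 uM final. After 24 hrs at 37 C, luciferase luminescence was measured.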
# [18] = target: Luciferin 4-monooxygenase (Photinus pyralis) (UniProt P08659); experiment: qHTS assay to identify small molecule inhibitors of firefly luciferase (AID 1224835); further: nearly all actives have a fitted effect of over 25% in size; further: potency means the concentration at half of the fitted maximal effect
# Procedure, shortened: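 Biochemical qHTS: compounds run as interplate titrations against purified firefly enzyme, with D-luciferin and ATP each at its KM concentration. Light output recorded by CCD imaging.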
# [19] = target: Thyrotropin receptor (Homo sapiens) (UniProt P16473); experiment: qHTS assay to identify small molecule agonists of the thyroid stimulating hormone receptor (TSHR) signaling pathway (AID 1224843; calls by dose curve; further: nearly all actives have a fitted effect of over 45% in size; further: potency means the concentration at half of the fitted maximal effect)
# Procedure, shortened: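 Steps: seed 800 TSHR-HEK293 cells per well; add test compound and hold 30 min at ambient temperature; dispense cAMP-d2 then anti-cAMP cryptate; incubate 1 h at ambient; measure fluorescence intensity.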
# [20] = qHTS assay to identify small molecule agonists of H2AX - cell viability counter screen (AID 1224847; calls by dose curve; further: top concentration of the series differs between compounds; nearly all actives have a fitted effect of over 30% in size)
# Procedure, shortened: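 Cytotoxicity counter screen in wild-type CHO-K1 cells: a 3 hr compound treatment at 37C across 15 concentrations, followed by CellTiter-Glo luminescence to gauge viable cells.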
# Nuclear receptor subfamily 1 group I member 3 (Homo sapiens), sequence (Q14994 whole entry, looked up): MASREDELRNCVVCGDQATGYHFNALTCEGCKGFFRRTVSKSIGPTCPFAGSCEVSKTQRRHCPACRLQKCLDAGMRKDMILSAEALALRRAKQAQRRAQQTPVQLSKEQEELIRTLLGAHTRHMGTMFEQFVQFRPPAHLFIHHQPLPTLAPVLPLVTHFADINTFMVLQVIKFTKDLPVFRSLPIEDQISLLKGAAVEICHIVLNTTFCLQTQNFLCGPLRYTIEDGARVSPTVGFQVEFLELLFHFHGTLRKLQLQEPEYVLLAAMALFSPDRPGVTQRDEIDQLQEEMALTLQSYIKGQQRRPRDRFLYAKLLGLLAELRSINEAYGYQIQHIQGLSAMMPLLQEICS
# Luciferin 4-monooxygenase (Photinus pyralis), sequence (P08659 whole entry, looked up): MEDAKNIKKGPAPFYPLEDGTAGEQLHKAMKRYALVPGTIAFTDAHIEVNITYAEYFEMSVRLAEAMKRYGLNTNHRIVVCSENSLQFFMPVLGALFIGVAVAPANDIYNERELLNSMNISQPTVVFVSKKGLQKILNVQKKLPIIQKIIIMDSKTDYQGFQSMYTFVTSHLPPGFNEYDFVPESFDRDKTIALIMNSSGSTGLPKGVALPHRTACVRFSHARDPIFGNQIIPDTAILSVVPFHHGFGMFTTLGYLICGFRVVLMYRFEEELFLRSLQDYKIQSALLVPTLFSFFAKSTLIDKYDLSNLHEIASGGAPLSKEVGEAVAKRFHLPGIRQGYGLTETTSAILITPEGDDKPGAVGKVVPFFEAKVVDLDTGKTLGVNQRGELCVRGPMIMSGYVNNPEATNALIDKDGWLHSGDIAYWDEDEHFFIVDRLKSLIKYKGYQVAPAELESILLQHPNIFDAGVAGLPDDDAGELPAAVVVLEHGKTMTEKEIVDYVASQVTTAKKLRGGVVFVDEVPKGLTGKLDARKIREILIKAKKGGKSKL
# Thyrotropin receptor (Homo sapiens), sequence (P16473 whole entry, looked up): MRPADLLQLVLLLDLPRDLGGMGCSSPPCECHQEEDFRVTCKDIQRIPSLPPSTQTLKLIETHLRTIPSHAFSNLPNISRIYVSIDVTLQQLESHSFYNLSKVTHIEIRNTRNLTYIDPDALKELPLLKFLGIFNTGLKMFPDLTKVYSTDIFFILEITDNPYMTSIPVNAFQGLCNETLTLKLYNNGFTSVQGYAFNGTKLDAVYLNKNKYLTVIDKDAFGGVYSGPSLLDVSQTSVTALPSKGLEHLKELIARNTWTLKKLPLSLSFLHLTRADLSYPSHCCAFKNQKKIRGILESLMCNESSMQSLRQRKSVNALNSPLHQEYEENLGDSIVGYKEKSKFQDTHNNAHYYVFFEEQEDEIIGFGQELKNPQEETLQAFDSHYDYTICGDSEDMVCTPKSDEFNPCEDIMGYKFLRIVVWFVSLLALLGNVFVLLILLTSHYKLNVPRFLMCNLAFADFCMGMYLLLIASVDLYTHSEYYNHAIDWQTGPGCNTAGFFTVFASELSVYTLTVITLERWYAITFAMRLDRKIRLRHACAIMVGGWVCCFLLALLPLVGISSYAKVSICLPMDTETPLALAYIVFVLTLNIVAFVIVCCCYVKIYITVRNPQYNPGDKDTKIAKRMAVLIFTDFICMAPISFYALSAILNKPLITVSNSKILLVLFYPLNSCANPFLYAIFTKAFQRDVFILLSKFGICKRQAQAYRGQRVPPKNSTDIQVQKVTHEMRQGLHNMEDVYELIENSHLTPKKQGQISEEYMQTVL
Compound,Potency [1],Potency [2],Potency [3],Potency [4],Potency [5],outcome [6],Potency [7],Potency [8],outcome [9],Potency [10],"activity change, positive = activation [11]",Potency [12],Potency [13],Potency [14],Potency [15],Potency [16],Potency [17],Potency [18],Potency [19],Potency [20]
COC(=O)COc1ccc(Cl)cc1Cl,inactive,inactive,inactive,inactive,inactive,inactive,inactive,inactive,inactive,inactive,8.64%,inactive,inactive,inactive,inactive,–,–,–,–,–
CC(COc1ccc(Oc2ccccc2)cc1)Oc1ccccn1 (centres undefined),inactive,inactive,–,inactive,inactive,inactive,–,inactive,inactive,inactive,0.411%,inactive,–,inactive,inactive,inactive,54.4 µM (active),–,–,–
CSc1nc(N=[N+]=[N-])nc(NC(C)C)n1,–,inactive,inactive,inactive,–,–,inactive,inactive,inactive,–,–,–,–,inactive,inactive,inactive,54.5 µM (active),inactive,inactive,inactive
CC1=C(C(=O)Nc2ccccc2)S(=O)(=O)CCO1,61.1 µM (active),–,–,–,–,–,–,inactive,–,–,–,inactive,48.9 µM (active),inactive,–,–,inactive,inactive,inactive,inactive
O=C(Nc1ccccc1)N(Cc1ccc(Cl)cc1)C1CCCC1,48.6 µM (active),–,61.1 µM (active),–,–,inactive,inactive,inactive,inactive,54.5 µM (active),-60.6%,–,24.5 µM (active),inactive,inactive,–,–,inactive,48.6 µM (active),–
COP(=S)(OC)Oc1c(Cl)cc(C)cc1Cl,inactive,inactive,inactive,inactive,inactive,inactive,inactive,inactive,inactive,inactive,0.872%,inactive,inactive,inactive,inactive,inactive,27.3 µM (active),–,–,inactive
CCCCCCI,inactive,inactive,inactive,inactive,–,inactive,inactive,inactive,inactive,inactive,-0.122%,–,inactive,inactive,24.6 µM (active),inactive,inactive,–,–,inactive
O=C(CCCN1CCC(n2c(=O)[nH]c3ccccc32)CC1)c1ccc(F)cc1,–,inactive,inactive,inactive,–,–,inactive,inactive,inactive,–,–,–,–,inactive,inactive,inactive,inactive,inactive,inactive,inactive
COc1ncc(F)c2nc(S(=O)(=O)Nc3c(F)cccc3F)nn12,–,–,inactive,inactive,–,–,inactive,inactive,inactive,–,–,inactive,inactive,inactive,inactive,inactive,inactive,inactive,inactive,inactive
BrCCCCCCBr,inactive,–,inactive,inactive,–,–,inactive,inactive,inactive,–,–,–,inactive,inactive,inactive,inactive,inactive,–,inactive,inactive
Fc1ccc(C2(Cn3cncn3)OC2c2ccccc2Cl)cc1 (centres undefined),–,–,inactive,–,38.6 µM (active),inactive,inactive,inactive,inactive,48.6 µM (active),-40.8%,inactive,43.6 µM (active),inactive,inactive,inactive,inactive,inactive,inactive,inactive
CC(C)(C)OC(=O)c1ncn2c1[C@@H]1CCCN1C(=O)c1c(Br)cccc1-2,–,inactive,inactive,inactive,–,inactive,inactive,–,inactive,23.7 µM (active),-34.2% [at 42.5 µM],inactive,inactive,inactive,inactive,inactive,inactive,inactive,inactive,inactive
CCOC(=O)C(c1c(O)c2ccccc2oc1=O)c1c(O)c2ccccc2oc1=O,inactive,inactive,inactive,inactive,–,–,–,inactive,–,–,–,inactive,inactive,inactive,inactive,–,inactive,–,inactive,–
c1cc[c]([Hg][c]2ccccc2)cc1,–,inactive,inactive,–,–,–,49 µM (active),–,–,–,–,inactive,30.9 µM (active),inactive,inactive,–,–,17.8 µM (active),inactive,inactive
CCOP(=S)(OCC)Oc1nc(Cl)n(C(C)C)n1,inactive,inactive,–,inactive,–,–,inactive,inactive,inactive,–,–,inactive,inactive,inactive,inactive,–,–,–,inactive,inactive
COc1ccc2c(c1OC)CN1CCc3cc4c(cc3C1C2)OCO4 (centres undefined),–,inactive,–,inactive,–,–,inactive,inactive,–,–,–,inactive,–,inactive,inactive,–,–,inactive,inactive,–
CC1(C(=O)Nc2ccc(O)c(Cl)c2Cl)CCCCC1,–,inactive,–,inactive,–,inactive,inactive,inactive,inactive,61.1 µM (active),-35.4%,–,–,inactive,inactive,–,inactive,inactive,–,–
CNC(=O)Oc1cccc(C(C)C)c1,inactive,inactive,inactive,inactive,–,–,inactive,inactive,inactive,–,–,inactive,inactive,inactive,inactive,inactive,–,–,inactive,–
